# The supplement of paper PMC12636033
# ± gives the standard deviation of the averaged measurements. Whole data set: some 33,000 sequences, median “E-score (rank enrichment, -0.5 to 0.5)” near -0.0068, cut for the highest 2% near 0.24. The list comes from a sample in which the highest values are over-represented; it also holds similar and randomly drawn sequences.
# Tested on: muMax20 (Max(13-93) K31hArg/K57hArg, M65Nle)
# Experiment: PBM 8-mer E-score (E-score (rank enrichment, -0.5 to 0.5)); higher = stronger preferential binding
# Description: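 Protein binding microarray (universal PBM chip covering all 10-mers in fixed probe flanks) with chemically synthesized human Max(13-93) bHLH-LZ analogs (not full-length Max) bearing noncanonical residues (hArg, Tha, Aib, Nle at 65) and aromatic Cys staples. Read-out per 8-mer (and its reverse complement): E-score (rank-based enrichment, -0.5 to 0.5) and Z-score of median probe intensity.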
row,Sequence,PBM 8-mer E-score
1,GCAGAGCA,-0.187 ± 0.06
2,CTAGTTAC,-0.0138 ± 0.072
3,GCGACACA,-0.067 ± 0.12
4,GACACGAC,0.0582 ± 0.097
5,CTTATATC,0.137 ± 0.08
6,ACGAGCAG,-0.0192 ± 0.02
7,CCAGAAAC,-0.112 ± 0.092
8,TAAGAACA,0.239 ± 0.0029
9,CAATCGCG,-0.0427 ± 0.086
10,CACACATA,0.12 ± 0.12
11,ACACATGG,0.271 ± 0.06
12,AATGTGAA,0.211 ± 0.056
13,CTGTTATA,0.179 ± 0.097
14,ACAATAAT,0.286 ± 0.0027
15,ACGTGTCT,0.326 ± 0.036
16,AGCATTAA,0.232 ± 0.0024
17,GCATATGC,0.24 ± 0.032
18,CATATAAC,0.219 ± 0.048
19,AAATACAA,0.19 ± 0.018
20,ACCACATG,0.319 ± 0.077
21,AATAATAA,0.277 ± 0.011
22,ACTTTCTG,-0.00396 ± 0.12
23,ACGTGGTA,0.309 ± 0.021
24,CCAAAACC,0.122 ± 0.057
25,CAATATTA,0.221 ± 0.056

row,Sequence,PBM 8-mer E-score
1,ACTATAGT,0.243 ± 0.03
2,GATATAAA,0.139 ± 0.03
3,ACATGCGC,0.17 ± 0.0097
4,CATAGCAA,0.209 ± 0.024
5,AGCACGCG,0.238 ± 0.13
6,ATTCGTGC,0.0424 ± 0.086
7,ACTTTAGC,-0.00298 ± 0.1
8,ACCGGTGG,-0.147 ± 0.06
9,CCCGCACG,-0.0959 ± 0.058
10,CATGTTTA,0.249 ± 0.0042
11,GCGGGCTA,-0.103 ± 0.02
12,CAATAACG,0.0808 ± 0.07
13,ACGGGTAG,-0.226 ± 0.026
14,ATCCATAC,0.15 ± 0.062
15,GTGTTGTA,0.164 ± 0.016
16,GCGTGACC,0.0743 ± 0.024
17,AGAATAAT,0.116 ± 0.05
18,GTAGAATA,0.235 ± 0.044
19,GCCCTACA,-0.127 ± 0.021
20,CTATAATA,0.165 ± 0.0056
21,GGAATAGA,0.0778 ± 0.075
22,CGCGCCAG,-0.222 ± 0.12
23,GGTTATAA,0.145 ± 0.068
24,AAATAACA,0.204 ± 0.018
25,ACCAAAAT,0.168 ± 0.03

row,Sequence,PBM 8-mer E-score
1,AACAGACG,-0.142 ± 0.096
2,GCGCTTCA,-0.115 ± 0.063
3,TCGGAACA,-0.0705 ± 0.069
4,CACATGGC,0.269 ± 0.088
5,ACTATTAA,0.149 ± 0.011
6,CTTATTTA,0.0812 ± 0.083
7,ACCCCCTG,-0.181 ± 0.16
8,TTATAAAA,0.235 ± 0.043
9,ATCAATTC,0.172 ± 0.013
10,ATGGTAAG,0.0283 ± 0.054
11,GGTGAAGA,-0.0661 ± 0.032
12,GTCGGACA,-0.2 ± 0.096
13,ATATACAC,0.169 ± 0.004
14,CAACAAAA,0.0937 ± 0.037
15,GAAACATA,0.249 ± 0.1
16,GATATACA,0.0962 ± 0.0042
17,AAATCCGT,-0.0161 ± 0.1
18,GTCCTGAA,-0.111 ± 0.053
19,CCGTGGAG,-0.131 ± 0.092
20,AACATGTC,0.12 ± 0.025
21,CCATAACA,0.141 ± 0.035
22,AACGTGGA,0.162 ± 0.015
23,CACGTATC,0.158 ± 0.0092
24,CCATGTAA,0.0522 ± 0.048
25,AGAACGAG,0.133 ± 0.061

row,Sequence,PBM 8-mer E-score
1,CCCAATTA,0.187 ± 0.097
2,GATAATAA,0.164 ± 0.034
3,GTAATAAC,0.156 ± 0.072
4,CATGCACA,0.317 ± 0.082
5,CTACCTGC,-0.0986 ± 0.014
6,GTCCCTCA,-0.00891 ± 0.083
7,ATGTGTCC,0.0398 ± 0.026
8,GAACGGGC,-0.0738 ± 0.11
9,TCGAAACA,0.00709 ± 0.067
10,CCGAGTAA,-0.0803 ± 0.014
11,ATAAGGTC,0.218 ± 0.028
12,GACCGAGC,-0.276 ± 0.069
13,ACCAACAT,0.0339 ± 0.18
14,CTTTTGTA,0.151 ± 0.01
15,GATTAACA,0.156 ± 0.037
16,AAACTCCA,-0.0494 ± 0.085
17,CTTATGGA,-0.0576 ± 0.026
18,ACCGACCA,0.0471 ± 0.002
19,ACATATCA,0.262 ± 0.041
20,GAATATTC,0.195 ± 0.08
21,TATATAAA,0.304 ± 0.05
22,ACGAGTGA,-0.0322 ± 0.14
23,CCCCAGTA,0.0363 ± 0.019
24,AATGAATG,0.259 ± 0.058
25,CAGATATA,0.0469 ± 0.045

row,Sequence,PBM 8-mer E-score
1,ACTATTAC,0.0842 ± 0.022
2,GAGTGACC,-0.141 ± 0.015
3,AAAAAGAC,0.0949 ± 0.026
4,CATAAACA,0.252 ± 0.053
5,GAAGCCGC,-0.115 ± 0.058
6,CCTGTCCA,-0.131 ± 0.17
7,TAATAAAA,0.246 ± 0.0097
8,GCCTACGC,-0.109 ± 0.09
9,AACGGCCA,-0.0219 ± 0.0033
10,ATACTATA,0.156 ± 0.08
11,GTACTTCA,0.237 ± 0.13
12,ATGTGAAA,0.317 ± 0.057
13,AATATGTC,0.0382 ± 0.013
14,ATAATATA,0.263 ± 0.042
15,GATTGTAA,0.0589 ± 0.011
16,GAAGAGGC,-0.108 ± 0.083
17,CATGTGGG,0.309 ± 0.033
18,TGGCGGAA,-0.0751 ± 0.029
19,ACAATAAG,0.21 ± 0.021
20,AAGCTGTA,0.111 ± 0.038
21,GAGTTATA,0.173 ± 0.0073
22,AGTTCACG,-0.107 ± 0.064
23,ATATTAAA,0.326 ± 0.0046
24,CTAGGCGA,-0.155 ± 0.071
25,GCTGTATA,0.192 ± 0.026

row,Sequence,PBM 8-mer E-score
1,AAACTTTA,0.2 ± 0.068
2,AGATTCGG,-0.118 ± 0.032
3,ACTCCTCT,-0.0496 ± 0.01
4,TAGGCCCA,-0.123 ± 0.016
5,GAGATACA,-0.0288 ± 0.04
6,AGAAACAA,0.2614 ± 0.0014
7,TCGTGTAA,0.13 ± 0.07
8,CCTTGTAC,0.176 ± 0.15
9,AAGTGATC,0.074 ± 0.034
10,AATGCAAC,0.197 ± 0.047
11,GTCCTAAA,0.0453 ± 0.11
12,ACTAATAA,0.222 ± 0.015
13,GCCTCGGA,-0.187 ± 0.058
14,ATTTATTA,0.132 ± 0.06
15,CCCCCTCG,-0.0378 ± 0.01
16,CCATGTGA,0.268 ± 0.088
17,ACTTGATG,0.0184 ± 0.013
18,GCGTGCAC,0.208 ± 0.024
19,ATACTACA,0.222 ± 0.078
20,CGTCCTGC,-0.0779 ± 0.08
21,ACGTGCTA,0.278 ± 0.041
22,ACTTTCTC,0.0328 ± 0.03
23,CACATAAA,0.2193 ± 0.00038
24,AATGTTGT,0.28 ± 0.01
25,ATTAATAA,0.274 ± 0.0099

row,Sequence,PBM 8-mer E-score
1,AGTATAAG,0.237 ± 0.042
2,CCATGGTC,-0.1574 ± 0.0011
3,CGAACAGA,-0.107 ± 0.056
4,CCATATCA,0.0749 ± 0.018
5,AATTGGGC,0.0726 ± 0.029
6,GAACTTTA,-0.157 ± 0.037
7,ATCACACA,0.251 ± 0.021
8,CCAGGTGA,-0.121 ± 0.026
9,CGGGAGTC,-0.0836 ± 0.032
10,AACCACGC,-0.0767 ± 0.24
11,ATAAAGAG,0.181 ± 0.089
12,ACATGTCA,0.0739 ± 0.079
13,CCGTGTTC,0.00613 ± 0.046
14,ATATTATC,0.0756 ± 0.14
15,TACTATAA,0.284 ± 0.021
16,GGAAATAA,0.154 ± 0.013
17,ATTATGTG,0.164 ± 0.049
18,ACGTGACC,0.302 ± 0.02
19,GCTCTTTA,0.0129 ± 0.059
20,ATACAAAA,0.305 ± 0.0098
21,CACGTGAA,0.368 ± 0.099
22,ACAACCAG,0.062 ± 0.026
23,CACTATAA,0.0282 ± 0.15
24,TCCCCGCA,-0.0761 ± 0.035
